Hits are enriched below; roughly 3% of the tested compounds scored in any of these assays.
p53null 32C kill: kills p53 null cells at the permissive temperature; H1299-neo p53 null cells, ATP luminescence, 24 h, 32C; Potency, µM (doses to about 46.1 µM), inactives show at the highest dose activity change, negative = cytotoxicity, actives largely listed as cytotoxic; 55,000 tested, 0.62% active;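 also: potency is read from the fitted curve at half-maximal effect; 0% = DMSO only and -100% = full killing by 100 µM tamoxifen; nearly all actives have a fitted effect of over 55% in size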
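ATP-content luminescence in p53-null H1299-neo cells after 24 h compound exposure (up to 46 uM) at 32C permissive temperature; 0% and 100% killing set by DMSO and 100 uM tamoxifen; Hill-equation AC50.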
p53null 39C kill: p53 null cell cytotoxicity, nonpermissive temperature; 55,000 tested, 0.97% active; Potency, µM (top dose mostly 46.1 µM), inactives show top-dose activity, negative = cell killing, hits mostly cytotoxic; H1299 p53-null (neo) cells, 39C, ATPlite viability, 24 h;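 also: potency is read from the fitted curve at half-maximal effect; 0% = DMSO only and -100% = full killing by 100 µM tamoxifen; nearly all actives have a fitted effect of over 50% in size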
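Following overnight plating at 37C (600 cells/well), H1299-neo or H1299-p53A138V cells are dosed up to 46 uM. Incubation lasts 24 hr at 39C before ATP detection.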
SKOV3 invasion: ovarian cancer metastasis inhibition, 3D TME model; 46,000 tested, 0.1% active; SKOV3ip1-GFP adhesion/invasion on 3D omental model, fluorescence; AID 1963576; Potency, µM (titrated, usually from 45.8 µM), for the others: top-dose activity change, negative = inhibition, usual class: inhibitors;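 also: potency is read from the fitted curve at half-maximal effect; plate controls were DMSO wells for no effect and tomatine positive control wells for full effect; nearly all actives have a fitted effect of over 65% in size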
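Adhesion/invasion was scored as fixed GFP-labeled SKOV3ip1 cell counts (488/509 nm), normalized to DMSO and tomatine controls. Cancer cells in serum-free medium, with four compound doses (0.36-46 umol/L), sat 2 hr at RT then 16 hr at 37 C on a 48 hr fibroblast/mesothelial/ECM culture.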
pS6 MEF inh: mTORC1 pathway inhibition measured by phospho-rpS6; Tsc2-/- p53-/- MEF, phospho-rpS6 immunofluorescence/PI, 24 h; 44,000 tested, 0.78% active; Potency, µM (titrated, usually from 38.3 µM), inactives show at the top dose activity change, negative = inhibition, usual class: inhibitors; AID 493208;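 also: potency is read from the fitted curve at half-maximal effect; plate controls were DMSO for no effect and rapamycin for full effect; nearly all actives have a fitted effect of over 50% in size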
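Plate MEFs (Tsc2-/-, p53-/-, empty vector) in DMEM/10% FBS; after 24 h add compound, incubate 24 h at 37 degree Celsius; fix in PFA/TX-100, block, stain phospho-rpS6 and 10 uM PI; scan at 488 nm; report % positive cells.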
S16 viability: toxic to S16 Pmp22-F2sN Schwann cells; S16 Pmp22-F2sN Schwann cells viability, CellTiter-Glo, 24 h; AID 1508642; 43,000 tested, 0.48% active; Potency, µM (titrated, usually from 57.5 µM), without a hit: top-dose activity change, negative = cytotoxicity, hits mostly cytotoxic; also: potency is read from the fitted curve at half-maximal effect; % is scaled to controls: 0 for no effect and ±100 for the full control effect; nearly all actives have a fitted effect of over 65% in size
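S16 Pmp22-F2sN Schwann cells (500-1,000/well) in phenol-red-free DMEM with 10% FBS received 23 nL compound by pin tool for 24 h at 37 °C. Viability was then read as CellTiter-Glo luminescence after 15 min at room temperature.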
PMP22 txn: modulates PMP22 transcription in S16 Schwann cells | S16 Pmp22-F2sN Schwann cells, FLuc/NLuc coincidence luminescence, 24 h | Potency, µM (series often up to 57.5 µM), without a hit: at the highest dose activity change, negative = inhibition, actives largely listed as inhibitors | 43,000 tested, 2% active; active = clear falling dose curves in both reporters; inconclusive = both reporters move, but less clearly or upward; inactive = either reporter flat; the % is the NLuc reporter signal; also: potency is read from the fitted curve at half-maximal effect; % is scaled to controls: 0 for no effect and ±100 for the full control effect
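qHTS, 1536-well. Cells seeded, compounds added by pin tool, 24 h 37C. Nano-Glo reagent 1 (lysis/FLuc), 10 min RT, read; Stop&Glo, 10 min RT, read NLuc.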
NLuc saturating: inhibits NanoLuc at saturating substrate, PMP22 counter-screen. shares compounds with PMP22 txn. Secreted NLuc enzyme (filtered S16 cell medium), Nano-Glo luminescence. Potency, µM (highest dose often 57.5 µM), for inactives: at the top dose activity change, negative = inhibition, actives largely listed as inhibitors. 690 tested, 4% active. AID 1508638; also: potency is read from the fitted curve at half-maximal effect; % is scaled to controls: 0 for no effect and ±100 for the full control effect
NLuc Km counter: inhibits NanoLuc under Km conditions, PMP22 counter-screen. Potency, µM (doses to about 57.5 µM), inactives show at the highest dose activity change, negative = inhibition, most hits filed as inhibitors. shares compounds with PMP22 txn. 690 tested, 5% active. secreted NLuc enzyme, coelenterazine luminescence, Km conditions; also: potency is read from the fitted curve at half-maximal effect; % is scaled to controls: 0 for no effect and ±100 for the full control effect
FLuc counter: inhibits firefly luciferase, PMP22 counter-screen. shares compounds with PMP22 txn. purified P. pyralis FLuc, luminescence, 10 min. Potency, µM (highest dose often 57.5 µM), inactives show top-dose activity, negative = inhibition, actives largely listed as inhibitors. 690 tested, under 10 active. AID 1508640; also: % of control where 0% means no effect
Target sequence (P08659 whole entry, looked up): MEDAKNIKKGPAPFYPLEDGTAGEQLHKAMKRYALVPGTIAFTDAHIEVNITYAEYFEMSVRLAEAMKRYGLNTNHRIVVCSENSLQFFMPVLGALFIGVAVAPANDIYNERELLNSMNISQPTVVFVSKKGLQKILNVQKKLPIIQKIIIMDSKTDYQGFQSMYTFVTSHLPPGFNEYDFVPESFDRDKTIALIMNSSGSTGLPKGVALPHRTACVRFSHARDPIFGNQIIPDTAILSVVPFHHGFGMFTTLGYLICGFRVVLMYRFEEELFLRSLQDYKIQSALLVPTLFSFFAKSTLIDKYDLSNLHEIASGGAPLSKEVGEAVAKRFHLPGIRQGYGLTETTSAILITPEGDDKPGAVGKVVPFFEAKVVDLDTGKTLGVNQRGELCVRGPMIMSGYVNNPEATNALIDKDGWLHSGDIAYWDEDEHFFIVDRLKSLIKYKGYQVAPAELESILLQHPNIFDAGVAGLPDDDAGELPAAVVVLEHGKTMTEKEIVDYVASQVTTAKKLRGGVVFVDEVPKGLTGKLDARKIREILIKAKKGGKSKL
S16 viab conf: confirmation of cytotoxicity in S16 Pmp22-F2sN Schwann cells (luciferase reporters placed in the Pmp22 gene); S16 Schwann cells viability, CellTiter-Glo ATP luminescence, 24 h; AID 1508641; 690 tested, 7% active; Potency, µM (series often up to 57.5 µM), for the others: at the top dose activity change, negative = viability loss, actives largely listed as cytotoxic; shares compounds with PMP22 txn; also: potency is read from the fitted curve at half-maximal effect; % is scaled to controls: 0 for no effect and ±100 for the full control effect
PMP22 txn conf: PMP22 transcription modulation, confirmatory | shares compounds with PMP22 txn | S16 Schwann cells Pmp22-F2sN, dual luciferase, 24 h | Potency, µM (doses to about 57.5 µM), inactives show top-dose activity change, negative = inhibition, actives largely listed as inhibitors | 690 tested, 22% active | AID 1508646; active = clear falling dose curves in both reporters; inconclusive = both reporters move, but less clearly or upward; inactive = either reporter flat; the % is the FLuc reporter signal; also: potency is read from the fitted curve at half-maximal effect
Starred values were filed as active, the others as inactive; i = inactive; ? = inconclusive; nt = not tested or not shown. Unless noted, calls follow the shape of the dose curve; as a rule, active = well fitted curve in the direction sought with a large enough effect; inconclusive = small, poorly fitted or top-dose-only effect, or another doubt; inactive = no such curve, though single readings can be large; an effect the other way counts as inactive or inconclusive.

SMILES	p53null 32C kill	p53null 39C kill	SKOV3 invasion	pS6 MEF inh	S16 viability	PMP22 txn	NLuc saturating	NLuc Km counter	FLuc counter	S16 viab conf	PMP22 txn conf
CN[C@@H](C)C(=O)N[C@H]1CCCC[C@H]2CC[C@@H](C(=O)N[C@@H](c3ccccc3)c3cn(CCCCc4ccc(CCCCn5cc([C@@H](NC(=O)[C@@H]6CC[C@@H]7CCCC[C@H](NC(=O)[C@H](C)NC)C(=O)N76)c6ccccc6)nn5)cc4)nn3)N2C1=O	nt	nt	14.3%	nt	nt	nt	nt	nt	nt	nt	nt
Cc1cccc(NC(=O)c2cnn(-c3ccccc3)c2-n2cccc2)c1C	21.6%	-16.8%	-2.6%	0.8%	-19.1%	13.4µM*	19.3µM*	15.3µM*	-0.3%	-21.1%	-24.0%
Cc1nc2cccnc2n1C1CCN(S(=O)(=O)c2ccc(C(C)C)cc2)CC1	29.3%	23.6%	-2.0%	-23.3%	?	17µM*	-14.0%	2.6%	4.1%	-11.2%	-33.3%
CCN1CCOC(=O)C1CC(=O)Nc1cccc(OC)c1 (centres undefined)	nt	nt	2.8%	20.7µM*	?	12.7µM*	-6.2%	-1.5%	5.9%	?	?
Cc1ccc(C)c(N2CCN(C(=O)C(C)n3nc(C)c4sc5ccccc5c4c3=O)CC2)c1 (centres undefined)	-10.2%	0.4%	-3.4%	1.8%	-2.3%	3.9%	nt	nt	nt	nt	nt
Cc1ccc(OCC(=O)Nc2ccc3[nH]c(=O)sc3c2)cc1	1.1%	-15.7%	6.5%	-9.7%	15.0%	15µM*	-13.3%	-13.9%	-16.2%	19.9%	?
CCOc1ccc(-c2oc3ccc(C)cc3c(=O)c2O)cc1	-8.7%	-26.3%	-2.0%	7.6%	-2.4%	7.2%	nt	nt	nt	nt	nt
CCOc1ccc(-c2nonc2NC(=O)c2oc3cc(C)ccc3c2C)cc1	8.2%	0.7%	-4.8%	?	3.2%	-41.6%	nt	nt	nt	nt	nt
Cc1ccc(CN2CCNCC2)cc1NC(=O)CNc1ccc(F)c(F)c1	nt	nt	5.0%	nt	nt	nt	nt	nt	nt	nt	nt
O=C(NCCSc1c(-c2ccc(Br)cc2)[nH]c2ccccc12)c1ccc(S(=O)(=O)N2CCOCC2)cc1	10.9%	-7.3%	13.9%	-16.2%	-19.0%	8µM*	-10.1%	4.8%	8.9%	0.6%	?
Clc1cccc(-n2ncc3c(N4CCCCCC4)ncnc32)c1	?	-0.8%	-4.8%	2.4%	5.2%	13.2%	nt	nt	nt	nt	nt
Cc1ccc(C)c(NC(=O)CSc2c3c(nc4ccc(Cl)cc24)CCCC3)c1	0.8%	-20.1%	3.0%	2.1%	1.2%	15µM*	-20.3%	-6.9%	4.7%	0.1%	?
COCCCOc1cc(C[C@@H](C[C@H](N)[C@@H](O)C[C@H](C(=O)NCC(C)(C)C(N)=O)C(C)C)C(C)C)ccc1OC	nt	nt	6.6%	nt	nt	nt	nt	nt	nt	nt	nt
COc1ccc(OC)c(S(=O)(=O)NCC(c2cccs2)S(=O)(=O)c2ccc(F)cc2)c1 (centres undefined)	-5.6%	19.4%	-2.0%	?	?	?	nt	nt	nt	nt	nt
CCN1CCOC(=O)C1CC(=O)Nc1cc(Cl)ccc1OC (centres undefined)	nt	nt	i	?	?	18.9µM*	-8.1%	0.0%	3.7%	7.1%	?
CC(=O)Nc1cccc(-c2nnc(SCC(=O)c3cc([N+](=O)[O-])ccc3Cl)o2)c1	10.3%	?	8.0%	?	-1.2%	14.1µM*	12.2µM*	7.69µM*	?	?	18.3µM*
CC1=Nc2cc(C(=O)NC3CCCC3)ccc2Sc2ccc(Br)cc21	16.8%	16.3%	25.0%	?	2.6%	?	nt	nt	nt	nt	nt
O=C(N/N=C/c1cccs1)c1ccc(NC(=O)c2ccccc2Cl)cc1	nt	35.8%	nt	nt	nt	nt	nt	nt	nt	nt	nt
O=C(Nc1ccc(OC(F)(F)F)cc1)c1sccc1NCc1ccnc2ccccc12	nt	nt	1.4%	nt	nt	nt	nt	nt	nt	nt	nt
CCCCn1cc2c(c1-c1ccccc1Br)c(=O)n(C)c(=O)n2C	-0.1%	-13.9%	i	-4.0%	3.7%	15µM*	?	-15.4%	-1.1%	0.2%	-41.4%
COc1cc(-c2nc(Cn3nnc(C(=O)Nc4cc(C)cc(C)c4)c3C)c(C)o2)cc(OC)c1OC	20.2%	17.8%	i	-11.5%	5.5%	?	4.85µM*	3.85µM*	-8.5%	-1.7%	?

From PubChem BioAssay
